# Experimental data: PubChem BioAssay
# Test: small-molecule binders of probe aLefty1, primary screen, biochemical, small-molecule microarray, 635/667 nm fluorescence (AID 1153);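 further: score merges spot fluorescence with signal-to-noise ratio from the scanned slide images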
# Conditions: higher = more signal
row,Structure (SMILES),composite z-score
1,CCOC(=O)[C@H](CC(C)C)NC(=O)CCC1CC(OC(=O)NCc2cccc3ccccc23)CC2(CCCC(COC(=O)NCCC(C)C)O2)O1 (stereo not given in full),0.185
2,CCOC(=O)[C@H](CC(C)C)NC(=O)CCC1CC(OC(=O)NCc2cccc3ccccc23)CC2(CCCC(COC(=O)NCC3CCCCC3)O2)O1 (stereo not given in full),0.183
3,CCC=CCCC(OC(=O)c1ccc(Br)cc1)C1=CCCCC1=O (stereo not given),-0.3
4,Cc1cc2c(nc1C)CCCCN2CC(C)ON=C[C@@H](C)[C@H](OCc1ccccc1)C(C)C (stereo not given in full),-0.8
5,CCOC(=O)[C@H](Cc1ccccc1)NC(=O)CCC1CC(OC(=O)NCc2cccc3ccccc23)CC2(CCCC(COC(=O)NCCC(C)C)O2)O1 (stereo not given in full),-0.0733
6,Cc1ccc(S(=O)(=O)n2c3ccccc3c3nnc(C(=O)c4ccccc4)nc32)cc1,-0.179
7,COC(=O)NCC=Cc1nc(CCCO)co1,-0.164
8,Cc1ccc(S(=O)(=O)N[C@H]2COC(=O)CC=C[C@H](C)[C@@H](NS(=O)(=O)c3ccc(C)cc3)COC(=O)CC=C[C@@H]2C)cc1,-0.147
9,O=C1[C@H]2[C@H]3[C@H](O)[C@H](O)CC(=NOCc4ccccc4)[C@@H]3CC[C@H]2C(=O)N1C[C@@H]1CCCO1,-0.28
10,CCCCC#C[C@@H]1C=C[C@H](OC(C)=O)[C@@H](COC(C)=O)O1,-0.0111
11,Cc1cc2c(nc1C)CCCN2CC(O)CN1CCCc2nc(C)c(C)cc21,0.547
12,C#CCCCON=C1C[C@@H](O)[C@@H](O)[C@@H]2[C@@H]3C(=O)N(CC)C(=O)[C@@H]3CC[C@@H]12,-0.243
13,CCOC(=O)CCN1C(=O)[C@H]2[C@H]3[C@H](O)[C@H](O)CC(=NNC(=O)OCc4ccccc4)[C@@H]3CC[C@H]2C1=O,-0.147
14,CC(C)(C)N1C(=O)[C@H]2[C@H]3[C@H](O)[C@H](O)CC(=NOCc4ccccc4)[C@H]3CC[C@H]2C1=O,0.57
15,C[C@H]1COC(=O)[C@@H]2CCCN2C(=O)[C@@H](C)COC(=O)[C@H](Cc2ccccc2)NC1=O,-0.394
16,O=C1[C@H]2[C@H]3[C@H](O)[C@H](O)CC(=NO[C@@H]4O[C@H](CO)[C@@H](O)[C@H](O)[C@H]4O)[C@H]3CC[C@H]2C(=O)N1c1cccc(Oc2ccccc2)c1,-0.286
17,CC(C)=CCCC(C)=CCON=C1C[C@@H](O)[C@@H](O)[C@@H]2[C@@H]3C(=O)N(Cc4ccccc4)C(=O)[C@@H]3CC[C@H]12,-0.0197
18,CC(C)(C)N1C(=O)[C@H]2[C@H]3[C@H](O)[C@H](O)CC(=O)[C@H]3CC[C@H]2C1=O,-0.144
19,COc1ccc(O[C@H]2C=C[C@@H](c3ccccc3)O[C@@H]2COC(=O)CCC(C)=NO[C@@H]2O[C@H](COC(C)=O)[C@@H](OC(C)=O)[C@H](OC(C)=O)[C@H]2OC(C)=O)cc1,-0.019
20,COc1ccc(COC(=O)NN=C2C[C@@H](O)[C@@H](O)[C@@H]3[C@@H]4C(=O)N(Cc5ccccc5)C(=O)[C@@H]4CC[C@H]23)cc1,0.641
21,COc1cc(O)c(C(=O)C=Cc2ccc3c(c2)OCO3)c(OC)c1,0.0056
22,C#CCCCON=C1C[C@@H](O)[C@@H](O)[C@@H]2[C@@H]3C(=O)N(C(C)(C)C)C(=O)[C@@H]3CC[C@H]12,0.571
23,O=C(NN=C1C[C@@H](O)[C@@H](O)[C@@H]2[C@@H]3C(=O)N(C[C@@H]4CCCO4)C(=O)[C@@H]3CC[C@H]12)OCc1ccccc1,0.318
24,COc1cccc([C@H]2Oc3ccc(OC)cc3C(=NO[C@@H](C)c3cn([C@H](CO)Cc4ccccc4)nn3)[C@@H]2O)c1,-0.147
25,O=C1[C@H]2[C@H]3[C@H](O)[C@H](O)CC(=NOCc4ccccc4)[C@H]3CC[C@H]2C(=O)N1Cc1ccc2c(c1)OCO2,-0.147
26,CC(C)CON=C1C[C@@H](O)[C@@H](O)[C@@H]2[C@@H]3C(=O)N(C4CCCCC4)C(=O)[C@@H]3CC[C@H]12,-0.101
27,CC(C)(C)N1C(=O)[C@H]2[C@H]3[C@H](O)[C@H](O)CC(=NO[C@@H]4O[C@H](CO)[C@@H](O)[C@H](O)[C@H]4O)[C@H]3CC[C@H]2C1=O,-0.193
28,COC(=O)[C@H](C)NC(=O)CCC1CC(OC(=O)NCCc2ccc(F)cc2)CC2(CCCC(COC(=O)NCCC(C)C)O2)O1 (stereo not given in full),0.0844
29,CC(=O)Nc1ccc([C@@H]2N[C@H](C(=O)O)CC[C@H]2C)cc1,-0.017
30,COc1ccc(O[C@H]2C=C[C@@H](c3ccccc3)O[C@@H]2CON=C(C)C)cc1,0.407
